A word on the AC50: it is the midpoint of the concentration-response curve, whichever way the signal moves.

Structures are written as SMILES. Inconclusive results are not listed. Activity calls are given as the source filed them. The calls were made as follows: active = hit-call score of the fitted dose curve at least 0.9, where 1 is the maximum; inconclusive = response in the unintended direction; inactive = score below 0.9.

Chain of Bile acid receptor (Homo sapiens) (Q96RI1 whole entry, looked up, the tested form may be a part): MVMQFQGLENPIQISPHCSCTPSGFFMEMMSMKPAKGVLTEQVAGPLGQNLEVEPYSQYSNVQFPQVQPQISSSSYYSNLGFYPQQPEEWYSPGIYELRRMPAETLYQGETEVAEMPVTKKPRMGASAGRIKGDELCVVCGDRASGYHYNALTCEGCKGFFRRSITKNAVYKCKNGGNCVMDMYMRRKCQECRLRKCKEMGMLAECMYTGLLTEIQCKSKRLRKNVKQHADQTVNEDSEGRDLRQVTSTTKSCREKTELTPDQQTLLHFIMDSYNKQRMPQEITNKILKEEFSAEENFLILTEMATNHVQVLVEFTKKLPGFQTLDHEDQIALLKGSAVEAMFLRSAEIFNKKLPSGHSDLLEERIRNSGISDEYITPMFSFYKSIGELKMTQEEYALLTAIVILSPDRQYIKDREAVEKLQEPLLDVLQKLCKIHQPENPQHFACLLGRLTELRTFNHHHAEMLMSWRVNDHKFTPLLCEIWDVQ

The target of the assay is Bile acid receptor (Homo sapiens) (UniProt Q96RI1). The assay can be described thus: OT_FXR_FXRSRC1_0480: Odyssey Thera (OT) 8-hour HEK293T Protein-Complementation Assay for Farnesoid X receptor/SRC-1 Co-activator (AID 2283383). The protocol:
OT_FXR_FXRSRC1_0480 is a cell-based assay that uses HEK293T, a human kidney cell line, with measurements taken at 8 hours after chemical dosing in a 384-well plate.OT_FXR_FXRSRC1_0480 is one of one assay component(s) measured or calculated from the OT_FXR_FXRSRC1_0480 assay. It is designed to make measurements of protein fragment complementation, a form of binding reporter, as detected with fluorescence intensity signals by Protein-fragment Complementation technology.Data from the assay component OT_FXR_FXRSRC1_0480 was analyzed into 1 assay endpoint. This assay endpoint, OT_FXR_FXRSRC1_0480, was analyzed in the positive analysis fitting direction relative to DMSO as the negative control and baseline of activity. Using a type of binding reporter, measures of receptor for gain-of-signal activity can be used to understand the binding at the pathway-level as they relate to the gene NR1H4. Furthermore, this assay endpoint can be referred to as a primary readout, because the performed assay has only produced 1 assay endpoint. To generalize the intended target to other relatable targets, this assay endpoint is annotated to the nuclear receptor intended target family, where the subfamily is non-steroidal.
Protein-fragment complementation assay, or PCA, is a method for the identification and quantification of protein-protein interactions. In the PCA, the proteins of interest ("bait" and "prey") are each covalently linked to fragments of a third protein (e.g. DHFR, which acts as a "reporter"). Interaction between the bait and the prey proteins brings the fragments of the reporter protein in close proximity to allow them to form a functional reporter protein whose activity can be measured.
As for `CC=C1CC2C=CC1C2` (stereo unspecified), the outcome was inactive.
Regarding `CCN(CCC#N)c1ccc(N=Nc2c(Cl)cc([N+](=O)[O-])cc2Cl)cc1`, the AC50 is 29 µM (active).
Consider `O=C(C(Cl)Cl)N1CCOC12CCCCC2`, for which the compound was classed as inactive.
In the case of `CC/C=C\C/C=C\C/C=C\CCCCCCCC(=O)O`, the compound was called inactive.
On to `CC(C)(C)c1ccc(-c2ccc(C(C)(C)C)cc2)cc1`, for which the half-maximal activity concentration (AC50) was 33.5 µM (active).
Consider `CC(C)(C)c1ccc(OC(=O)c2ccccc2O)cc1`, for which the AC50 is 35.6 µM (active).
On to `c1ccc2c(c1)ccc1cc3c(ccc4ccccc43)cc12`, for which the compound was called inactive.
On to `NC(=O)c1ccccc1O`, for which the compound was called inactive.
In the case of `CCOC(=O)CC`, the outcome was inactive.
Turning to `CCCCCc1ccc(Cl)cc1`, the compound was classed as inactive.
For `Cc1cc(C)c(C)cc1C`, the result was inactive.
For `CCCCOCCOC(=O)COc1nc(Cl)c(Cl)cc1Cl`, the call was inactive.
Still for that read-out and setting: the entry for `CC(=O)[C@H]1[C@H](C#N)C[C@H]2[C@@H]3CC=C4C[C@@H](O)CC[C@]4(C)[C@H]3CC[C@@]21C` is “inactive”; for `CCCCCCCC/C=C\CCCCCCCC(=O)O` it is “inactive”.
Take `CCCCCCCCO[C@@H]1O[C@H](CO)[C@@H](O)[C@H](O)[C@H]1O`: the call was inactive.
Same read-out and setting: the value for `CC(C)c1ccc2c(C(C)C)cc(C(C)C)c(S(=O)(=O)O)c2c1` was “inactive”.

The values are drawn from PubChem BioAssay (EPA / NIEHS).
